# Test results reported in PMC11062922 (Nature Chemical Biology, 2023).
# Read-outs that look alike come from different tables or passages of the source.
# Tests used:
# [1] = tested on: ABCD3; set-up: species or system human, MV4-11 + K-562 + COLO205 + SK-N-BE2 + OVCAR-8; conditions: read-out: apparent Kd, n = 1
# [2] = tested on: DCK; set-up: species or system human, MV4-11 + K-562 + COLO205 + SK-N-BE2 + OVCAR-8; conditions: read-out: apparent Kd, compound concentrations: 100 nM and 1000 nM (sheet 'Samples'), n = 1
# [3] = tested on: FECH; set-up: species or system human, MV4-11 + K-562 + COLO205 + SK-N-BE2 + OVCAR-8; conditions: read-out: apparent Kd, compound concentrations: 100 nM and 1000 nM (sheet 'Samples'), n = 1
# [4] = tested on: IGF1R; set-up: species or system human, MV4-11 + K-562 + COLO205 + SK-N-BE2 + OVCAR-8; conditions: read-out: apparent Kd, compound concentrations: 100 nM and 1000 nM (sheet 'Samples'), n = 1
# [5] = tested on: INSR; set-up: species or system human, MV4-11 + K-562 + COLO205 + SK-N-BE2 + OVCAR-8; conditions: read-out: apparent Kd, compound concentrations: 100 nM and 1000 nM (sheet 'Samples'), n = 1
# [6] = tested on: LIMK2; set-up: species or system human, MV4-11 + K-562 + COLO205 + SK-N-BE2 + OVCAR-8; conditions: read-out: apparent Kd, n = 1
# [7] = tested on: MAP2K3; set-up: species or system human, MV4-11 + K-562 + COLO205 + SK-N-BE2 + OVCAR-8; conditions: read-out: apparent Kd, compound concentrations: 100 nM and 1000 nM (sheet 'Samples'), n = 1
# [8] = tested on: MAP3K12; set-up: species or system human, MV4-11 + K-562 + COLO205 + SK-N-BE2 + OVCAR-8; conditions: read-out: apparent Kd, compound concentrations: 100 nM and 1000 nM (sheet 'Samples'), n = 1
# [9] = tested on: NEK2; set-up: species or system human, MV4-11 + K-562 + COLO205 + SK-N-BE2 + OVCAR-8; conditions: read-out: apparent Kd, compound concentrations: 100 nM and 1000 nM (sheet 'Samples'), n = 1
# [10] = tested on: ADCK1; conditions: compound concentrations:3nM, 10nM, 30nM, 100nM, 300nM, 1000nM, 3000nM, 30000nM,R2:0.94101841538293196,slope:0.49878905871205997,EC50 Standard Error, by the legend:Standard error of the EC50 estimation as provided by the drc package.
# [11] = tested on: CSNK2A1;CSNK2A3; conditions: compound concentrations:3nM, 10nM, 30nM, 100nM, 300nM, 1000nM, 3000nM, 30000nM,R2:0.95393018675228303,slope:1.4690097586887201,EC50 Standard Error, by the legend:Standard error of the EC50 estimation as provided by the drc package.
# [12] = tested on: CSNK2A2; conditions: compound concentrations:3nM, 10nM, 30nM, 100nM, 300nM, 1000nM, 3000nM, 30000nM,R2:0.98972333089258602,slope:1.29833762231974,EC50 Standard Error, by the legend:Standard error of the EC50 estimation as provided by the drc package.
# [13] = tested on: CSNK2B; conditions: compound concentrations:3nM, 10nM, 30nM, 100nM, 300nM, 1000nM, 3000nM, 30000nM,R2:0.92635600361285697,slope:3.98443256783656,EC50 Standard Error, by the legend:Standard error of the EC50 estimation as provided by the drc package.
# [14] = tested on: EIF3J; conditions: compound concentrations:3nM, 10nM, 30nM, 100nM, 300nM, 1000nM, 3000nM, 30000nM,R2:0.88928942104591402,slope:1.5975809400026999,EC50 Standard Error, by the legend:Standard error of the EC50 estimation as provided by the drc package.
# [15] = tested on: IRAK3; conditions: compound concentrations:3nM, 10nM, 30nM, 100nM, 300nM, 1000nM, 3000nM, 30000nM,R2:0.92660925835613905,slope:0.92534849669637798,EC50 Standard Error, by the legend:Standard error of the EC50 estimation as provided by the drc package.
# [16] = tested on: NQO2; conditions: compound concentrations:3nM, 10nM, 30nM, 100nM, 300nM, 1000nM, 3000nM, 30000nM,R2:0.94793507341518402,slope:1.3847657393086299,EC50 Standard Error, by the legend:Standard error of the EC50 estimation as provided by the drc package.
# [17] = tested on: AAK1; conditions: compound concentrations:3nM, 10nM, 30nM, 100nM, 300nM, 1000nM, 3000nM, 30000nM,R2:0.99102510116180997,slope:1.0759365754475601,EC50 Standard Error, by the legend:Standard error of the EC50 estimation as provided by the drc package.
# [18] = tested on: AURKA; conditions: compound concentrations:3nM, 10nM, 30nM, 100nM, 300nM, 1000nM, 3000nM, 30000nM,R2:0.99130699388271104,slope:0.94634188293278299,EC50 Standard Error, by the legend:Standard error of the EC50 estimation as provided by the drc package.
# [19] = tested on: AURKB; conditions: compound concentrations:3nM, 10nM, 30nM, 100nM, 300nM, 1000nM, 3000nM, 30000nM,R2:0.99833060468955204,slope:0.90064720888108796,EC50 Standard Error, by the legend:Standard error of the EC50 estimation as provided by the drc package.
# [20] = tested on: BCR; conditions: compound concentrations:3nM, 10nM, 30nM, 100nM, 300nM, 1000nM, 3000nM, 30000nM,R2:0.97560136182595103,slope:1.05645406378656,EC50 Standard Error, by the legend:Standard error of the EC50 estimation as provided by the drc package.
# [21] = compound concentrations:100 nM and 1000 nM (sheet 'Samples')
molecule,measurement,setting,value
Cn1ncc2c(N)ncnc21 [SKF-18267],potency estimated from few doses,"[1]; compound concentrations: 100 nM and 1000 nM (sheet 'Samples'), CATDS: 4.0800331971119997E-3",1.27 µM
same,potency estimated from few doses,[2]; CATDS: 4.5565133541076702E-3,0.987 µM
same,potency estimated from few doses,[3]; CATDS: 4.0094324755209198E-3,1.33 µM
same,potency estimated from few doses,[4]; CATDS: 4.3813441316225901E-3,1.08 µM
same,potency estimated from few doses,[5]; CATDS: 4.5573832930641796E-3,0.986 µM
same,potency estimated from few doses,"[6]; compound concentrations: 100 nM and 1000 nM (sheet 'Samples'), CATDS: 3.7102033319592401E-3",1.63 µM
same,potency estimated from few doses,[7]; CATDS: 4.14742483783686E-3,1.22 µM
same,potency estimated from few doses,[8]; CATDS: 4.9126246890692504E-3,0.843 µM
same,potency estimated from few doses,[9]; CATDS: 4.6073088162857699E-3,0.964 µM
Entospletinib,EC50,[10],16.4 µM
same,Kd,[10]; read-out: apparent Kd,10.5 µM
same,EC50,[11],1.59 µM
same,Kd,[11]; read-out: apparent Kd,1.59 µM
same,EC50,[12],1.31 µM
same,Kd,[12]; read-out: apparent Kd,1.31 µM
same,EC50,[13],0.941 µM
same,Kd,[13]; read-out: apparent Kd,0.941 µM
same,EC50,[14],1.61 µM
same,Kd,[14]; read-out: apparent Kd,1.61 µM
same,EC50,[15],4.71 µM
same,Kd,[15]; read-out: apparent Kd,2.03 µM
same,EC50,[16],0.295 µM
same,Kd,[16]; read-out: apparent Kd,0.131 µM
COc1ccc(Nc2ncc(C#N)c(Nc3ccccc3C(N)=O)n2)cc1N1CCN(C)CC1.Cl [GSK1558669A],potency estimated from few doses,[4]; CATDS: 6.9220248980982396E-3,0.752 µM
same,potency estimated from few doses,[5]; CATDS: 7.0439666537016601E-3,0.692 µM
same,potency estimated from few doses,[9]; CATDS: 6.7574361761292799E-3,0.849 µM
TAK659,EC50,[17],0.997 µM
same,Kd,[17]; read-out: apparent Kd,0.72 µM
same,EC50,[18],1.28 µM
same,Kd,[18]; read-out: apparent Kd,0.59 µM
same,EC50,[19],0.161 µM
same,Kd,[19]; read-out: apparent Kd,0.0867 µM
same,EC50,[20],1.02 µM
same,Kd,[20]; read-out: apparent Kd,0.528 µM
Cl.Cl.NC(CNC(=O)c1cc(Br)c(-c2ccnc3[nH]ccc23)s1)c1ccccc1.NC(CNC(=O)c1cc(Br)c(-c2ccnc3[nH]ccc23)s1)c1ccccc1 (stereo not shown) [GSK1322949A],potency estimated from few doses,[8]; CATDS: 3.2066551551393298E-2,1.04 µM
O=C(O)C(F)(F)F.O=C(O)C(F)(F)F.O=c1[nH]ccc2nc(N[C@@H]3CCCNC3)nc(Nc3ccc(S(=O)(=O)N4CCOCC4)cc3)c12.O=c1[nH]ccc2nc(N[C@@H]3CCCNC3)nc(Nc3ccc(S(=O)(=O)N4CCOCC4)cc3)c12 [GSK2177277A],potency estimated from few doses,[7]; CATDS: 6.4169710439364001E-3,1.55 µM
CCn1c(-c2cccnc2O)nc2cnccc21 [SB-736715],potency estimated from few doses,[2]; CATDS: 1.18043457558384E-2,2.29 µM
O=C1N=C(NCCCc2ccccc2)S/C1=C\c1ccc2ncccc2c1 [RO4493941-000],potency estimated from few doses,[3]; CATDS: 5.9450857327724899E-2,1.95 µM
CC(C)Oc1ccc2c(-c3ccnc(Nc4ccc(N5CCN(C)CC5)cc4)n3)cnn2n1 [GW696155X],potency estimated from few doses,[6]; [21],0.883 µM
Cc1cccc(-c2cc(-c3c[nH]nc3-c3ccccn3)ccn2)c1 [GW679395X],potency estimated from few doses,[1]; [21],1.2 µM
